CHX counter: counter-screen for Shiga toxin inhibitors: cycloheximide protein synthesis inhibition; 300,000 tested, 12% active; cell reporter, cycloheximide protein synthesis inhibition counterscreen; max response, %; in the data active = max response mostly above about 13%, no sharp cut-off; inactive = mostly below about 14%; note: read at 38.3 µM for the half of the compounds with a filed dose
Marburg entry inh: blocks Marburg virus binding to or entry into cells; Marburg virus pseudotyped entry inhibition, cell reporter; Potency, µM (series often up to 37.8 µM), actives largely listed as inhibitors; 300,000 tested, 1.8% active; calls by dose curve; tested in HEK293 cells
Shiga inhibitor: Shiga toxin inhibition | inhibition, % at 38.7 µM | 290,000 tested, 9.2% active | Vero cells, Shiga toxin protein synthesis inhibition reporter; in the data active = inhibition mostly above about 28%, no sharp cut-off; inactive = mostly below about 43%
LASV entry inh: blocks Lassa virus binding to or entry into cells; Lassa virus pseudotype entry inhibition, cell reporter; Potency, µM (top dose mostly 37.9 µM), hits mostly inhibitors; 300,000 tested, 1.2% active; calls by dose curve; tested in HEK293 cells; note: nearly all actives have a fitted effect of over 50% in size
Numbers stand for hits; i = inactive; ? = inconclusive; nt = no result given. Most compounds without a hit are left out; they make up all but 12% or so of the library.

SMILES	CHX counter	Marburg entry inh	Shiga inhibitor	LASV entry inh
COc1ccc(-c2ccccc2)cc1NCc1ccc(OC)c(OC)c1	i	i	i	i
Cc1ccc(NC(=O)c2cccc(C(=O)OC(C)C)n2)c(Br)c1	23	i	75	i
CCOC(=O)N1CCN(C(=O)CSCc2ccccc2)CC1	35.2	?	i	?
O=C(Nc1ccc2c(c1)OCO2)N1CCC(CO)(CC2CCCCO2)CC1 (centres undefined)	17.0	?	46.1	i
O=C1CC(c2ccc3c(c2)OCO3)Sc2nc3ccccc3n21 (centres undefined)	51	?	106	?
COc1ccc(C(=O)NC(CC(=O)O)c2cc([N+](=O)[O-])ccc2Cl)cc1 (centres undefined)	i	i	i	i
COc1ccc(NC(=S)Nc2ccc(C)c(S(=O)(=O)N3CCCCC3)c2)cc1	i	14.6µM	i	i
CCN(CC)S(=O)(=O)c1cccc(-c2nnc(SCCOc3ccc(Cl)cc3)o2)c1	i	?	i	?
Cc1cc(NC(=O)c2ccccc2[N+](=O)[O-])ccc1Br	50.5	?	133.9	i
CC(C)C(=O)OC1=CN(Cc2ccccc2)S(=O)(=O)c2ccccc21	nt	i	nt	i
O=C(NCCc1ccc(Cl)cc1)c1ccc(=O)[nH]c1	i	i	i	i
Cn1nc(C(=O)OCC(=O)NCCc2ccccc2)c2ccccc2c1=O	26.8	nt	i	nt
CC(C)(C)C1(C)OC(=O)C(=Cc2ccc(OCC(=O)Nc3ccccc3)cc2)C(=O)O1 (centres undefined)	18	?	59	i
CC[C@H](C)[C@H](NC(=O)CNC(=O)[C@H](C)NC(=O)[C@H](C)N)C(=O)NCC(=O)N[C@H](C(=O)N[C@@H](CC(C)C)C(=O)N[C@H](C(=O)N[C@H](C(=O)O)C(C)C)[C@@H](C)O)[C@@H](C)CC	i	nt	i	nt
O=C1NC(=S)SC1=Cc1ccc(F)cc1	nt	i	nt	?
Cc1ccnc(N(C(=O)c2cccs2)C(=O)c2cccs2)c1	42	?	71	i
COc1ccccc1CNC(=O)C1CC(c2ccccc2C(F)(F)F)=NO1 (centres undefined)	i	nt	i	nt
Cc1ccc(NC(=O)c2cnccn2)c(C)c1	21	nt	38	nt
CCn1c(C(C)NC(=O)c2ccc(OC)c(OC)c2)nc2ccccc21 (centres undefined)	18	i	70	i
Cc1oc2ncnc(N3CCCCC3)c2c1C(=O)N1CCN(c2cccc(C(F)(F)F)c2)CC1	nt	nt	nt	i
CC1CCCN(CCOc2ccc3ccccc3c2Br)C1 (centres undefined)	i	?	43	?
COc1ccc(-c2cc(C(F)(F)F)nc(N3CCN(C)CC3)n2)cc1OC	i	12µM	i	i
CN(C)c1ccc(/C=N/NC(=O)c2ccnn2C)cc1	24	nt	58	nt
COC(=O)C(O)(c1ccc(NC(=O)c2ccccc2)cc1)C(F)(F)F (centres undefined)	51	nt	103	nt
O=C(CN1C(=O)c2ccccc2C1=O)NCCc1c[nH]c2ccccc12	i	i	i	i
SMILES	CHX counter	Marburg entry inh	Shiga inhibitor	LASV entry inh
Cc1cc[n+](-c2nc3ccccc3nc2[N-]S(=O)(=O)c2ccccc2)cc1	i	i	i	?
Cc1ccc(C)c(NC(=O)c2cc(-c3ccccc3)nn2-c2ccccc2)c1	i	11µM	i	?
O=C(/C=C/c1ccc(F)cc1)NC(=S)Nc1ccccc1	i	i	34	i
CC(=O)N1c2ccccc2CC1C(=O)N1CCN(c2cc(Cl)ccc2C)CC1 (centres undefined)	nt	nt	nt	i
COc1ccc(/C(C)=N/N2CCCCC2)c(O)c1	11.8	nt	i	nt
CC1(C)CC(NC(=O)CCc2nnc(CCCCc3ccccc3)o2)CCO1 (centres undefined)	i	nt	i	nt
NC(=O)c1ccc(N=Nc2c(O)c3ccccc3[nH]c2=O)cc1	i	nt	i	nt
O=C(CCS(=O)(=O)c1ccccc1)Nc1ccc(-c2nc3ccccc3s2)cc1	33	14µM	i	?
CC(=C/c1ccccc1)/C=C1/SC(N2CCOCC2)=NC1=O	23.4	i	29.9	i
CC(=O)c1cccc(NC(=O)c2cc3c(s2)-c2c(C)cccc2OC3)c1	nt	i	nt	nt
COc1ccc(-c2oc3cccnc3c2/C=C/c2ccc(OC)c(OC)c2)cc1	9.9	nt	i	nt
O=C(OC1CCCCC1)c1cc2ccccc2oc1=O	42.7	?	79.2	i
O=S(=O)(c1ccccc1)N1CCN(c2nc(-c3ccc(F)cc3)nc3cc(Cl)ccc23)CC1	i	nt	i	nt
Cc1ccc(NC(=O)Cn2nnc(C(=O)NCCc3ccccc3)c2N)cc1	nt	i	nt	i
COc1cccc(CNCCCSc2nnnn2C)c1	nt	i	nt	i
Cc1snc(SCC(=O)c2ccc([N+](=O)[O-])cc2)c1C#N	30	i	64	i
COc1ccc(NC(=O)COC(=O)c2ccc([N+](=O)[O-])o2)cc1Cl	i	i	i	i
O=C(NCc1ccc(F)cc1)C(=O)Nc1ccc2nc3n(c(=O)c2c1)CCCCC3	nt	i	nt	i
CN(C)c1ccc(/C=N/N=C/c2ccccc2O)cc1	76	5.6µM	171	?
Cc1ccc(NC(=O)c2c3c(nc4ccccc24)CCC3)cc1	i	i	i	i
COc1ccc(CSc2nc(C)cc(C)c2S(C)(=O)=O)cc1	i	?	i	i

High-throughput results (PubChem)
